Measured values taken from PubChem BioAssay AID1851 (National Center for Advancing Translational Sciences (NCATS), 2009).
Out of some 16,000 compounds screened, about 2,600 (16%) were called active. Not shown: some 20% with an inconclusive outcome. The list is a sample of the results. Values without a mark were called inactive. Calls come from the whole dose curve; as a rule, active = well fitted curve in the direction sought with a large enough effect; inconclusive = small, poorly fitted or top-dose-only effect, or effect the other way; inactive = no such curve, though single readings can be large or run the other way.

Target: Cytochrome P450 2D6 (Homo sapiens) (UniProt P10635)
Assay: Cytochrome panel assay with activity outcomes
Conditions: recombinant CYP, pro-luciferin dealkylation, luminescence, p450-cyp2d6; series mostly up to 57.1 µM
% is set by controls: 0 for no effect and ±100 for the full control effect.

Cytochrome P450 2D6 (Homo sapiens), sequence (P10635 whole entry, looked up): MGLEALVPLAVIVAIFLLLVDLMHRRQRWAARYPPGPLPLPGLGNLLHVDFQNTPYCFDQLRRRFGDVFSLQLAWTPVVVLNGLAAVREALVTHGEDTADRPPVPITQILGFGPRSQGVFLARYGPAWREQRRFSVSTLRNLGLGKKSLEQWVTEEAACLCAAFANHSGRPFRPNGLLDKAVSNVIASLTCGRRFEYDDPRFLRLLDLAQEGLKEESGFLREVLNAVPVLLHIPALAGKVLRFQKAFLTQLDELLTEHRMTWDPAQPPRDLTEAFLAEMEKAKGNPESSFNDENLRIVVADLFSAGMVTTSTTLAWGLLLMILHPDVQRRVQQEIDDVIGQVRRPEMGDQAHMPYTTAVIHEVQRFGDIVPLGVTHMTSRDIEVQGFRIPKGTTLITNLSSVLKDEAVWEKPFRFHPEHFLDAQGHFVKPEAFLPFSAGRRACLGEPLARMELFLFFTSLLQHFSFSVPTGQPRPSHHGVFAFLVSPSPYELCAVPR

Compound	AC50	activity, negative = inhibition
COc1cc(-n2ccnc2SC)c(Cl)cc1Cl	inactive	–
COc1ccc(S(=O)(=O)Nc2ccc(S(=O)(=O)N3CCCCC3)cc2)cc1C	inactive	–
O=C(CCCCCn1c(=S)[nH]c2cc3c(cc2c1=O)OCO3)N1CCN(C2CCCCC2)CC1	8.91 µM (active)	–
CCCCCCc1c(C[C@H](N)C(=O)O)o[nH]c1=O	inactive	–
Cc1ccc(S(=O)(=O)NCC2CCC(C(=O)O)CC2)cc1 (stereo not drawn)	inactive	–
CC[C@@]1(O)C(=O)OCc2c1cc1n(c2=O)Cc2cc3c(CN(C)C)c(O)ccc3nc2-1	–	-7.02% [at 11.4 µM]
O=C(CSc1nc2nc(-c3cccs3)cc(C(F)(F)F)c2c(=O)[nH]1)NCc1ccco1	inactive	–
COc1ccc(-c2nnc(-c3ccc(OCC(C)C)cc3)o2)cc1	inactive	–
CCC(=O)Nc1ccc(C(=O)NNC(=O)c2cccs2)cc1	inactive	–
O=P(O)(O)CCP(=O)(c1ccccc1)c1ccccc1	inactive	–
COc1cc(CNCc2cccs2)ccc1OCC(N)=O	2 µM (active)	–
COc1cccc(-c2nc(NCCNC(C)=O)c3ccccc3n2)c1	3.98 µM (active)	–
COc1cc(C(=O)NCCC(C)C)c([N+](=O)[O-])cc1OC	inactive	–
S=C1N[C@H](c2ccccc2)N[C@H](c2ccccc2)S1	3.98 µM (active)	–
CC(=O)c1cc2c(cc1NC(=O)c1c(-c3ccccc3)noc1C)OCO2	inactive	–
CCOc1cc(CN2CCN(c3ccc(C(C)=O)cc3)CC2)ccc1OC	inactive	–
Cc1cccn2c(/C=N/OCc3ccc(F)cc3)c(-c3ccc(Cl)cc3)nc12	inactive	–
CCOC(=O)CSc1n[nH]c(NC(=O)c2cccc(C(F)(F)F)c2)n1	inactive	–
Cc1cnc(CNc2ccnc(-c3ccoc3)n2)cn1	inactive	–
CC(=O)Nc1c(C(=O)N2CCOCC2)cnn1-c1ccc(C)c(C)c1	inactive	–
CC(C)(C)C(=O)NC(=C(Cl)Cl)P(=O)(O)O	inactive	–
O=C(CCNS(=O)(=O)c1cccs1)N1CCCCCC1	inactive	–
COc1cc([C@H]2c3cc4c(cc3[C@@H](O)[C@@H]3COC(=O)[C@H]23)OCO4)cc(OC)c1OC	inactive	–
CC(Oc1ccc(Cl)cc1)C(=O)/C=C/N(C)C (stereo not drawn)	inactive	–

Compound	AC50	activity, negative = inhibition
CO[C@H]1COC(=O)[C@@H](CCSC)NC(=O)C/C=C\[C@@H](C)[C@H](OC)COC(=O)[C@@H](OCc2ccccc2)/C=C\[C@@H]1C	–	-4.06% [at 11.4 µM]
CCOC(=O)C1=C(c2ccccc2)N=c2s/c(=C\c3cc(OC)c(OC)c(OC)c3)c(=O)n2C1c1cccs1 (stereo not drawn)	inactive	–
O=c1c(-c2ccc(Cl)cc2)nc2cncnc2n1Cc1ccccc1Cl	inactive	–
Oc1oc(-c2ccccc2)nc1C=Nc1ccccc1	inactive	–
CC(C)=NOCc1ccc(-c2cc(-c3ccccc3)no2)cc1	–	1.27% [at 11.4 µM]
CC(C)OCCCN1C(=O)c2ccccc2C1C(=O)NC1CCCCC1 (stereo not drawn)	inactive	–
O=C(c1cc(C(F)(F)F)cc(C(F)(F)F)c1)N1CCC2(CCN(Cc3ccccc3)CC2)CC1	inactive	–
NC(=NCc1ccc(Cl)c(Cl)c1)NC(=O)c1nc(Cl)c(N)nc1N	12.6 µM (active)	–
O=C(Nc1cccnc1)c1ccc2snnc2c1	15.8 µM (active)	–
Nc1nc(-c2cccc([N+](=O)[O-])c2)cc(-c2cc(-c3cccc([N+](=O)[O-])c3)nc(N)n2)n1	–	-5.72% [at 11.4 µM]
CC(C)C(=O)Nc1ccc(NC(=O)c2cccnc2)cn1	inactive	–
O=C(O)c1nnsc1COCc1ccccc1	–	7.15% [at 11.4 µM]
CC(C)Nc1nc(Oc2ccc(Cl)cc2)cc(C(F)(F)F)n1	inactive	–
COC(=O)[C@@]1(Cc2ccccc2)[C@H]2c3cc(C(=O)N4CCCC4)[nH]c3C[C@H]2CN1C(=O)c1ccccc1	inactive	–
CCNC(=S)NNC(=O)c1cc(C)on1	inactive	–
O=C(N/N=C/c1ccc([N+](=O)[O-])s1)c1ccccc1Br	inactive	–
O=C(CCn1c(=S)[nH]c2ccccc2c1=O)NCCCN1CCOCC1	inactive	–
COc1ncc2nc(-c3ccc(F)cc3)c(=O)n(Cc3ccc(F)cc3)c2n1	inactive	–
Nc1nc(Cl)nc2c1ncn2[C@@H]1O[C@@H](COP(=O)(O)OP(=O)(O)OP(=O)(O)O)[C@@H](O)[C@H]1O	inactive	–
COc1ccc2[nH]cc(CCNc3ccnc(-c4ccccc4Cl)n3)c2c1	20 µM (active)	–
O=C(NC(NC(=S)Nc1cc(Cl)ccc1Cl)C(Cl)(Cl)Cl)c1ccco1 (stereo not drawn)	11.2 µM (active)	–
COCCn1c(=O)c(-c2ccc(Cl)cc2)nc2cnc(N3CCOCC3)nc21	inactive	–
COc1cc(S(C)=O)ccc1-c1nc2ncccc2[nH]1 (stereo not drawn)	inactive	–
COc1cccc(/C=N/NC(=O)CSc2nnc(C)n2-c2ccccc2)c1O	inactive	–

Compound	AC50	activity, negative = inhibition
N#Cc1cccc(NC(=O)N2CC3(CCN(C(=O)c4cnccn4)CC3)C2)c1	inactive	–
Cc1cc(NC(=O)CCCC(=O)OCC(F)(F)C(F)F)cc(C)c1C(=O)O	inactive	–
CCNc1ncc2nc(-c3cc(F)cc(F)c3)c(=O)n(CCOC)c2n1	0.316 µM (active)	–
CO[C@@H]1COC(=O)C/C=C\[C@H](C)COC(=O)[C@H](Cc2ccccc2)NC(=O)C/C=C\[C@H]1C	–	9.42% [at 11.4 µM]
CCOC(=O)c1ccc2nc(C)c(CCC(C)=O)c(Cl)c2c1	inactive	–
COC(=O)[C@@H]1CC[C@H](C)[C@@H](c2ccc(C)cc2)N1C(=O)c1ccc(/C=N\OC[C@@H](C)[C@H](OCc2ccccc2)C(C)C)cc1	3.98 µM (active)	–
COc1cccc(/C=N/NC(=O)CO/N=C(\C)c2cccs2)c1OC	inactive	–
COc1ccc(C2C3=C(CC(C)(C)CC3=O)Oc3ncn(CC(C)C)c(=N)c32)cc1 (stereo not drawn)	1 µM (active)	–
CCOC(=O)CCN1C(=O)[C@H]2[C@H]3[C@H](O)[C@H](O)C/C(=N/OC[C@@H](O)COCc4ccco4)[C@@H]3CC[C@@H]2C1=O	–	7.94% [at 11.4 µM]
O=C(NCCCN1CCCCCC1)[C@@H](c1ccccc1)C1CCCCC1	0.631 µM (active)	–
CCCOc1cc(N)ccc1C(=O)OCCN(CC)CC	2 µM (active)	–
CS(=O)(=O)Nc1cccc(-c2nc(N3CCNCC3)c3ccccc3n2)c1	10 µM (active)	–
N#Cc1ccc(CN2CCC3(CC2)CCN(S(=O)(=O)c2ccccc2)CC3)cc1	inactive	–
COC(=O)c1[nH]c2cccc(OC)c2c1NC(=O)CN(C)CC1OCCO1	inactive	–
Cc1cc(C)c(NC(=O)CSc2nnc(Cc3cccn3C)n2-c2ccc(F)cc2)c(C)c1	inactive	–
COc1ccc2[nH]cc(CCNc3nc(-c4ccc(N(C)C)cc4)nc4ccccc34)c2c1	7.94 µM (active)	–
O=C(NCCN1CCCCC1)c1ccc(I)cc1	10 µM (active)	–
Cc1nc(N2CCOCC2)nc(N2CCN(c3ccccc3)CC2)c1[N+](=O)[O-]	inactive	–
O=C(C/C=N/OCc1ccc(F)cc1Cl)c1cnc(-c2ccccc2)s1	inactive	–
CCCc1nnc(NC(=O)C(CC)OC(=O)c2cc(C)nc3ccccc23)s1 (stereo not drawn)	inactive	–
CN(C)CCCn1c2c3ccccc3ccc2c2oc(=O)c3ccccc3c21	1.26 µM (active)	–
CNC(=O)c1nnn(Cc2ccccc2)c1NC(=O)C(F)(F)F	inactive	–
O=C1Nc2ccccc2C1=Nc1cccc2ncccc12	–	-4.91% [at 11.4 µM]
COc1ccc(C(=O)N2CCC3(CCCN(CC(C)C)C3)CC2)cc1	inactive	–

Compound	AC50	activity, negative = inhibition
CN(C)C(=O)CSC1c2ccccc2C(=O)N1c1ccccc1 (stereo not drawn)	inactive	–
COc1ccc(C(=O)N2CCC[C@@]3(CCN(C(=O)Nc4ccccc4)C3)C2)cc1	inactive	–
Nc1ccc(S(=O)(=O)Nc2cnc3ccccc3n2)cc1	inactive	–
CCCCn1cnc2c(c(CC#N)nn2-c2ccccc2)c1=N	0.398 µM (active)	–
CCOC(=O)c1[nH]c2cc3c(cc2c1NC(=O)CN1CCC2(CC1)OCCO2)OCO3	inactive	–
Cc1nc(SCC(=O)NCCc2ccc(Cl)cc2)nc(C)c1C	3.55 µM (active)	–
N#CCCn1c(=O)c(-c2ccccc2)nc2cnc(OCc3ccccc3)nc21	inactive	–
O=C(Nc1nc(-c2ccccc2)cs1)c1cccc([N+](=O)[O-])c1	inactive	–
CN(C)CCCNc1ncnc2nc[nH]c12	–	1.66% [at 11.4 µM]
COc1ccc2[nH]cc(CCNc3cc(-c4ccccc4OC)ncn3)c2c1	12.6 µM (active)	–
CCn1c(SCC(=O)NC2CCCc3ccccc32)nnc1-c1cccs1 (stereo not drawn)	inactive	–
CC(=O)NCCNc1ccnc(-c2ccccc2C(F)(F)F)n1	inactive	–
CC(=O)Nc1ccc(NCN2C(=O)C3C4CCC(C4)C3C2=O)cc1 (stereo not drawn)	inactive	–
Cc1cccc(NC(NC(=O)c2cccnc2)C(Cl)(Cl)Cl)c1 (stereo not drawn)	inactive	–
C=CCNC(=S)Nc1ccc2nc(C)c(C)nc2c1	inactive	–
O=C1C=C[C@@H](O)[C@H]2[C@@H]3C(=O)N(c4cccc(Oc5ccccc5)c4)C(=O)[C@@H]3CC[C@H]12	–	-0.0224% [at 11.4 µM]
CCOC(=O)/C(C#N)=C\c1ccc(OCC(=O)Nc2ccc(C)cc2C)c(OC)c1	inactive	–
Cc1cccc(Oc2coc3cc(OC(=O)c4cccs4)ccc3c2=O)c1	inactive	–
CCn1c(-c2ccoc2C)n[nH]c1=S	inactive	–
Cc1cc2c(nc1C)CCCN2CC(O)CN1CCCc2nc(C)c(C)cc21	–	-7.07% [at 11.4 µM]
Cc1nc(-c2cccnc2)sc1C(=O)Nc1ccc(Cl)cc1	15.8 µM (active)	–
